Laboratory results as given in PubChem BioAssay (NCATS).
Results filed as inconclusive are left out. Active and inactive are the calls of the source. Unless noted, the call rests on the fitted dose curve; in most records, active means well fitted curve in the direction sought with a large enough effect; inconclusive means small, poorly fitted or top-dose-only effect, or another doubt; inactive means no such curve, though single readings can be large; an effect the other way counts as inactive or inconclusive.

Key:
[1] = qHTS to identify inhibitors of the type 1 interferon - major histocompatibility complex class I in skeletal muscle: primary screen against the NCATS LOPAC collection (AID 1347405);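 further: lytic HiBiT luminescence reporting HLA-B protein level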
Summary of the method: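 Cells: C25cl48 human myoblasts, HiBiT-tagged HLA-B*08:01, stimulated with IFN-beta 4.0 ng/ml. Compounds are titrated 1:4.3 over 7 points from 46 uM final and incubated 24 hrs; endogenous MHC class I is quantified by HiBiT lytic luminescence.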

[2] = qHTS for inhibitors of adenylyl cyclases using a fission yeast platform: a pilot screen against the NCATS LOPAC library (AID 1347410)
Summary of the method: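 Growth medium went into the plates first, then compounds were pinned (final up to 57 µM), then CHP2027 yeast were added. Plates were incubated overnight (18 h) at 30C in the dark, and GFP was measured by laser scanning cytometry.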

[3] = Validation qHTS assay for inhibitors of Activation Induced Cytidine Deaminase (AID): UDG Counterscreen signal (AID 1347427)
Summary of the method: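 Counterscreen read of UDG activity (2 U/mL, 4/3x) in the FRET deamination format with AID (1 uM, 4/3x), DJC20/DJC23 substrates (250 nM, 4x), 4 h at room temperature. NaOH stop, fluorescence at 560 ex/665 em.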

[4] = target: Single-stranded DNA cytosine deaminase (Homo sapiens) (UniProt Q9GZX7); experiment: Validation qHTS assay for inhibitors of Activation Induced Cytidine Deaminase (AID): AID signal (AID 1347429)
Summary of the method: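 In this coupled qHTS, AID deaminates a FRET-labelled ssDNA substrate in the presence of UDG over 4 hr at room temperature. Compounds span up to 114 uM final.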

[5] = target: Calcium and integrin-binding protein 1 (Homo sapiens) (UniProt Q99828); experiment: Validation qHTS for Identification of Calcium Integrin Binding protein 1 (CIB1) Competitor (AID 1508618)
Summary of the method: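 Fluorescence polarization with 1 uM CIB1-GST and 100 nM FITC-alphaIIb peptide in HEPES pH 7.4, NaCl, 5 mM CaCl2, Tween20. Compounds at up to 114 uM final, preincubated with protein 15 min; read after 15 min more at RT.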

[6] = Primary qHTS for inhibitors of La Crosse Virus (LACV) - induced cell death in SH-SY5Y cells (AID 1508616);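 further: top concentration of the series differs between compounds; higher means more rescue of cells from virus-induced death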
Summary of the method: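 Readout was luminescence from ATPLite 1step added after a 6-day LACV infection (0.01 MOI) of SH-SY5Y cells that had received pin-transferred compound 24 hr after seeding.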

[7] = qHTS to identify inhibitors of the type 1 interferon - major histocompatibility complex class I in skeletal muscle: primary screen against the NCATS Pharmaceutical Collection (AID 1347407);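 further: luminescence of HiBiT knocked into endogenous HLA-B as interferon-induced MHC class I level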
Summary of the method: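 Cells were seeded with 4 ng/ml IFN-beta, incubated 1 h, then dosed with compounds over eight 1:5 steps up to 46 uM final. After 24 h at 37 C, HiBiT lytic reagent was added and luminescence read after 10 min lysis in the dark.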

[8] = target: Protein phosphatase 1D (Homo sapiens) (UniProt O15297); experiment: RapidFire Mass Spectrometry qHTS Assay for Modulators of WT P53-Induced Phosphatase 1 (WIP1) (AID 1347424);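 further: amount of dephosphorylated VEPPL-S-QETFS peptide product formed by WIP1; series mostly up to about 63 µM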
Summary of the method: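 WIP1 (10 nM final) was preincubated 1 h at room temperature with compounds in Tris-HCl pH 7.5, 30 mM MgCl2, TCEP, EGTA, BSA; 2 uM VEPPL-pS-QETFS phosphopeptide was added for 5 min, quenched with formic acid, and dephosphorylated product quantified by RapidFire MS.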

[9] = target: Protein phosphatase 1D (Homo sapiens) (UniProt O15297); experiment: Rhodamine-PBP qHTS Assay for Modulators of WT P53-Induced Phosphatase 1 (WIP1) (AID 1347425)
Summary of the method: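 WIP1 (5 nM final) was preincubated with compound for 1 hour at room temperature. It then dephosphorylated 10 uM VEPPL-pS-QETFS peptide in Tris-HCl pH 7.5 with 30 mM MgCl2. Released Pi was detected by 10 uM Rh-PBP fluorescence (ex 525/em 598 nm) read at 1-min intervals for 11 min, as delta f1 - f0.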

[10] = target: Calcium and integrin-binding protein 1 (Homo sapiens) (UniProt Q99828); experiment: Primary qHTS for Identification of Calcium Integrin Binding Protein 1 (CIB1) Competitor (AID 1508620);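 further: GST tagged CIB1 binding a fluorescein labelled alphaIIb integrin peptide tracer; top concentration of the series differs between compounds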
Summary of the method: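 Fluorescence polarization competition: CIB1-GST (1 uM final) preincubated with compound 15 min at room temperature, then FITC-labeled alphaIIb peptide (100 nM final) added for another 15 min. Polarization read at Ex 480/Em 540.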

[11] = Counterscreen qHTS for small molecule stabilizers of the endoplasmic reticulum resident proteome: GLuc-NoTag assay (AID 1508627);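 further: SH-SY5Y cells given compound then 100 nM thapsigargin to empty ER calcium; series mostly up to about 76 µM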
Summary of the method: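 SH-SY5Y cells stably expressing constitutively secreted GLuc (no SERCaMP tag) were pre-incubated 5 h, treated with compound for 19 h, then 100 nM thapsigargin for 4 h at 37C; medium GLuc read by coelenterazine luminescence.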

[12] = Confirmatory qHTS for small molecule stabilizers of the endoplasmic reticulum resident proteome: Secreted ER Calcium Modulated Protein (SERCaMP) assay (AID 1508628);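 further: SH-SY5Y cells given compound 16 h then thapsigargin 100 nM for 4 h; series mostly up to about 76 µM; nearly all actives have a fitted effect of over 40% in size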
Summary of the method: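 We seeded SH-SY5Y-GLuc-SERCaMP cells, added compounds (three concentrations in the primary run, eleven up to 76.6 uM in confirmation), incubated 16 h, depleted ER calcium with thapsigargin, and read luciferase 4 h later.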

[13] = Primary qHTS for Huh7 cytotoxicity: counterscreen for inhibitors of MERS-S pseudotyped particle cell entry (AID 1479147; calls by dose curve)
[14] = Primary qHTS for inhibitors of MERS-S pseudo-typed particle cell entry (AID 1479149; calls by dose curve; further: nearly all actives have a fitted effect of over 60% in size)
[15] = Primary qHTS for Vero E6 cytotoxicity: counterscreen for inhibitors of SARS-S pseudo-typed particle cell entry (AID 1479150; calls by dose curve)
[16] = Primary qHTS for inhibitors of SARS-S pseudo-typed particle cell entry (AID 1479145; calls by dose curve; further: nearly all actives have a fitted effect of over 45% in size)

Measured: Potency

Chain of Calcium and integrin-binding protein 1 (Homo sapiens) (Q99828 whole entry, looked up): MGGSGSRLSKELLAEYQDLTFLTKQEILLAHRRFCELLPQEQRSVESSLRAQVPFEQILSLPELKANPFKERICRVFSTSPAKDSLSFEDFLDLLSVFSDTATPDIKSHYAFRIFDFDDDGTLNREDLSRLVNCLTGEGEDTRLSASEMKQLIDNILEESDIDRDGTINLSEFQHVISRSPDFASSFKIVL
Chain of Single-stranded DNA cytosine deaminase (Homo sapiens) (Q9GZX7 whole entry, looked up): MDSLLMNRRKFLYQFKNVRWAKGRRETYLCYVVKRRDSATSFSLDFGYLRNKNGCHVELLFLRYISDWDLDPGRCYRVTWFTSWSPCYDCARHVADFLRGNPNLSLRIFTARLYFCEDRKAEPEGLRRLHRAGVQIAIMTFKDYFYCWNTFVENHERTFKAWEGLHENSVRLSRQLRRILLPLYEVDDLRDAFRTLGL
Chain of Protein phosphatase 1D (Homo sapiens) (O15297 whole entry, looked up): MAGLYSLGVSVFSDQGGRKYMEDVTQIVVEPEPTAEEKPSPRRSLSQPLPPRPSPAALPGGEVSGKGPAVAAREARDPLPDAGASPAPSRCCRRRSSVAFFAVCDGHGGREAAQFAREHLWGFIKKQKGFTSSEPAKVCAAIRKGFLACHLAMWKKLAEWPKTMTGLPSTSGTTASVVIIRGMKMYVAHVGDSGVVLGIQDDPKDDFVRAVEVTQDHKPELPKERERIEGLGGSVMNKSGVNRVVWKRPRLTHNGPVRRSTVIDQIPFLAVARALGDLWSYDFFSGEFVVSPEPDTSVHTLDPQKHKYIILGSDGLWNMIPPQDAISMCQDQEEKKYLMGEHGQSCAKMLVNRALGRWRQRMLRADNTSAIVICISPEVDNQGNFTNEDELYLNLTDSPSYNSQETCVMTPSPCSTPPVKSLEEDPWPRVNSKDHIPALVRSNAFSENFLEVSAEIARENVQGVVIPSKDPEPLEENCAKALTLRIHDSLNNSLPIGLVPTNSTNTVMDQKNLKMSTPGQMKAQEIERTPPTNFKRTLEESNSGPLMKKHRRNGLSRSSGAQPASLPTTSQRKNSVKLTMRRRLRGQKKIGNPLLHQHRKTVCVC

c1ccc2sc(C3(N4CCCCC4)CCCCC3)cc2c1
inactive: [1] | [2] | [3] | [4] | [5]

C[C@]12N[C@H](Cc3ccccc31)c1ccccc12
inactive: [1] | [2] | [3] | [4] | [6] | [5]

O=C(O)C(Cl)Cl
inactive: [7] | [8] | [9] | [6] | [10]

CCC1(CCC(C)C)C(=O)NC(=O)NC1=O
inactive: [7] | [8] | [9] | [6] | [10]

O=S(=O)(O)C(F)(F)C(F)(F)C(F)(F)C(F)(F)F
inactive: [7] | [8] | [9] | [6] | [10]

NC1CC1c1ccccc1 (centres undefined)
inactive: [1] | [2] | [4] | [6] | [5] | [10]

NCc1cc(=O)[nH]o1
inactive: [1] | [2] | [4] | [6] | [5] | [11] | [12]

CCOCCOC(C)=O
inactive: [7] | [8] | [9] | [6] | [10]

C=CCC1=C(C)C(OC(=O)C2C(C=C(C)C)C2(C)C)CC1=O (centres undefined)
inactive: [7] | [8] | [9] | [6] | [10]

CCO/N=C(\CC)C1=C(O)CC(c2c(C)cc(C)cc2C)CC1=O (centres undefined)
inactive: [7] | [8] | [9] | [6] | [10]

c1ccc(C2(c3ccccc3)CC2C2=NCCN2)cc1 (centres undefined)
inactive: [1] | [3] | [4] | [13] | [14] | [15] | [6]

c1cc2ccc3cccc4ccc(c1)c2c34
inactive: [7] | [8] | [9] | [6] | [10]

O=[N+]([O-])/N=C1\NCCN1Cc1ccc(Cl)nc1
inactive: [7] | [8] | [9] | [16] | [13] | [14] | [15] | [6] | [10]

O=S(=O)(c1ccc(Cl)cc1)c1ccc(Cl)cc1
inactive: [7] | [8] | [9] | [6] | [10]

O=[N+]([O-])c1c(Cl)c(Cl)cc(Cl)c1Cl
inactive: [7] | [8] | [9] | [6] | [10]

CCC(=O)O[C@@H]1C=C2CCC3C(CCC4(C)C3CC[C@@H]4OC(=O)CC)C2CC1 (some centres undefined)
inactive: [7] | [8] | [9] | [16] | [13] | [14] | [15] | [6] | [10]

CC(O)CN1CCN(CC(=O)[O-])CCN(CC(=O)[O-])CCN(CC(=O)[O-])CC1.[Gd+3] (centres undefined)
inactive: [7] | [8] | [9] | [6] | [10]
